Among the data in PubChem BioAssay (Tox21) are Potency values, retold here.

Results filed as inconclusive are left out. Where a call stands in place of a potency, no number is given. Activity calls are given as the source filed them. Calls come from the whole dose curve.

Sequence of Acetylcholinesterase (Homo sapiens) (P22303 whole entry, looked up): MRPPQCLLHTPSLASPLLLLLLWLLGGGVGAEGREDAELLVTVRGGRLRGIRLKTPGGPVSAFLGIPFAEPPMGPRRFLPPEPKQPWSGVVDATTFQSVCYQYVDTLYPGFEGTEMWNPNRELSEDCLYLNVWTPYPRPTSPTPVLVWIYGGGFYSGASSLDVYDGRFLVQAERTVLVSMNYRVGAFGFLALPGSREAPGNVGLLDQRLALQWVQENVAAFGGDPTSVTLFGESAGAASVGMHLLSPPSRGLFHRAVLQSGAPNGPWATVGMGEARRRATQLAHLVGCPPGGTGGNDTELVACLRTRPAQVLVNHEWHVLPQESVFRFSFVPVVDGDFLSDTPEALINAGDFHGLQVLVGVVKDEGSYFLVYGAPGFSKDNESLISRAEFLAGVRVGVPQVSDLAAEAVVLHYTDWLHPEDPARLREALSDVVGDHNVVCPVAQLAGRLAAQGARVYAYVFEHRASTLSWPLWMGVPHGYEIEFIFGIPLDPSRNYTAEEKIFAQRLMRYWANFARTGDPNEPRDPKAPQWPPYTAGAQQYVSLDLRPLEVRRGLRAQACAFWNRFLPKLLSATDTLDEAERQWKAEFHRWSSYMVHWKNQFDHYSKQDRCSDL

The first assay concerns the target Acetylcholinesterase (Homo sapiens) (UniProt P22303). The assay can be described thus: Acetylcholinesterase (AChE) small molecule antagonists: fluorescence cell-based qHTS assay (AID 1347398). Note: nearly all actives have a fitted effect of over 50% in size. The note with it: SH-SY5Y cells; Potency: AChE activity; outcome: AChE activity; series mostly up to 115 µM. An outline of the steps: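 Cells (SH-SY5Y) attached overnight, were dosed with compound or DMSO vehicle for 30 min at 37 C, and then incubated 40 min at room temperature with acetylthiocholine and Thiolite Green; green fluorescence indexed AChE activity.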
A general note: In qHTS, concentration-response curves come from the screen itself.
Regarding `CCCCCCCCCCCCCCNCCO`, the Potency result was “inactive”.

For the compound `COc1ccccc1NC(=O)CC(C)=O`, the Potency result is “inactive”.

Turning to `CCCCCCCCOc1ccc(C(=O)c2ccccc2)c(O)c1`, the Potency entry was “inactive”.

For `NNC(=O)c1cccc(C(=O)NN)c1`, the Potency entry is “inactive”.

Regarding `Brc1nc2ccccc2s1`, the Potency result was “inactive”.

Consider `c1cc[nH]c1`, for which the Potency result is “inactive”.

On to `CCCN(CCC)C(=O)C(CCC(=O)OCCCN1CCN(CCOC(=O)Cc2c(C)n(C(=O)c3ccc(Cl)cc3)c3ccc(OC)cc23)CC1)NC(=O)c1ccccc1` (stereo not given), for which the Potency entry was “inactive”.

Turning to `CCCCC(CC)CN1CN(CC(CC)CCCC)CC(C)(N)C1` (stereo not given), the Potency result was “inactive”.

As to `O=[N+]([O-])c1cccc(C(F)(F)F)c1`, the Potency result is “inactive”.

As to `CC(C)C(=O)OCCOc1ccccc1`, the Potency result is “inactive”.

Regarding `CCC(C)(C)C1CCC(OC)CC1` (stereo not given), the Potency entry is “inactive”.

On to `Nc1[nH]c(=O)ncc1F`, for which the Potency result is “inactive”.

As for `Oc1ccc(O)c2c(O)cccc12`, the Potency entry is “inactive”.

For the compound `C[C@](N)(Cc1ccc(O)c(O)c1)C(=O)O`, the Potency entry was “inactive”.

Take `CC(C)(C)C(=O)NCCCC(=O)O`: the Potency result was “inactive”.

In the case of `c1ccc(Nc2cccc3ccccc23)cc1`, the Potency entry was “inactive”.

For the compound `O=CN(CCO)CCO`, the Potency entry was “inactive”.

On to `CCN(CCO)c1cccc(C)c1`, for which the Potency entry is “inactive”.

On to `NCc1cccc(CN)c1`, for which the Potency entry was “inactive”.

Regarding `COC(=O)Nc1nc2ccc(S(=O)c3ccccc3)cc2[nH]1` (stereo not given), the Potency entry is “inactive”.

Consider `O=C(O)c1cc(-c2ccccc2)nc2ccccc12`, for which the Potency result is “inactive”.

For the compound `CC1CC(C)C(=O)C1=O` (stereo not given), the Potency result was “inactive”.

Take `CCCC(C)C(=O)OCC` (stereo not given): the Potency entry is “inactive”.

With `CNC[C@H](O)[C@@H](O)[C@H](O)[C@H](O)CO`, the Potency entry is “inactive”.

For the compound `CC1(C)OC(=O)NC1=O`, the Potency entry was “inactive”.

For `CC(C)CCCCCCc1ccc(OCCOCCO)cc1`, the Potency result was “inactive”.

With `[Cl][Dy]([Cl])[Cl]`, the Potency entry was “inactive”.

Consider `CC(C)(C)NC(N)=O`, for which the Potency result is “inactive”.

As to `CCn1cc(C(=O)O)c(=O)c2cc(F)c(N3CCNC(C)C3)c(F)c21` (stereo not given), the Potency result was “inactive”.

Consider `NS(=O)(=O)c1ccc(NC(=O)CCC(=O)O)cc1`, for which the Potency entry was “inactive”.

As for `Cc1c(N(C)C)c(=O)n(-c2ccccc2)n1C`, the Potency result is “inactive”.

In the case of `COc1cc([N+](=O)[O-])ccc1N`, the Potency result was “inactive”.

Regarding `O=C(NO)C1(NS(=O)(=O)c2ccc(Oc3ccc(F)cc3)cc2)CCOCC1`, the Potency result was “inactive”.

In the case of `NC(=O)N1c2ccccc2C=Cc2ccccc21`, the Potency entry was “inactive”.

In the case of `CC1(C)C(O)C(C)(C)C1O` (stereo not given), the Potency entry was “inactive”.

`OCCN1CCN(CCO)CC1`: the Potency result is “inactive”.

Take `CNCCCC12CCC(c3ccccc31)c1ccccc12`: the Potency entry is “inactive”.

Turning to `ClCCl`, the Potency result was “inactive”.

With `C=COCC(C)C`, the Potency result was “inactive”.

Turning to `N/C(=N\N=C\c1ccc(Cl)cc1)N/N=C/c1ccc(Cl)cc1`, the Potency entry is “inactive”.

Another assay shares this target. Put plainly: Acetylcholinesterase (AChE) small molecule antagonists: enzyme-based qHTS assay with human liver microsomes (AID 1347399). Note: nearly all actives have a fitted effect of over 60% in size. As to conditions: Potency: qHTS inhibition; outcome: qHTS inhibition; series mostly up to 115 µM. An outline of the steps: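 Recombinant human AChE (50 mU/mL in the enzyme mix) and human liver microsomes (0.25 mg/mL final) were preincubated with compound and NADPH (0.25 mg/mL final) for 30 min at 37 C. Acetylthiocholine/DTNB was then added; thiocholine was read colorimetrically after 10 min at room temperature.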
With `CCCCCCCCCCCCCCNCCO`, the Potency result is “inactive”.

`COc1ccccc1NC(=O)CC(C)=O`: the Potency result is “inactive”.

With `CCCCCCCCOc1ccc(C(=O)c2ccccc2)c(O)c1`, the Potency result was “inactive”.

In the case of `NNC(=O)c1cccc(C(=O)NN)c1`, the Potency entry is “inactive”.

As to `Brc1nc2ccccc2s1`, the Potency result is “inactive”.

With `c1cc[nH]c1`, the Potency entry was “inactive”.

For `CCCN(CCC)C(=O)C(CCC(=O)OCCCN1CCN(CCOC(=O)Cc2c(C)n(C(=O)c3ccc(Cl)cc3)c3ccc(OC)cc23)CC1)NC(=O)c1ccccc1` (stereo not given), the Potency entry is “inactive”.

As to `CCCCC(CC)CN1CN(CC(CC)CCCC)CC(C)(N)C1` (stereo not given), the Potency entry was “inactive”.

`O=[N+]([O-])c1cccc(C(F)(F)F)c1`: the Potency result was “inactive”.

Take `CC(C)C(=O)OCCOc1ccccc1`: the Potency result was “inactive”.

Turning to `CCC(C)(C)C1CCC(OC)CC1` (stereo not given), the Potency entry was “inactive”.

As for `Nc1[nH]c(=O)ncc1F`, the Potency entry is “inactive”.

On to `Oc1ccc(O)c2c(O)cccc12`, for which the Potency result is “inactive”.

In the case of `C[C@](N)(Cc1ccc(O)c(O)c1)C(=O)O`, the Potency result was “inactive”.

With `CC(C)(C)C(=O)NCCCC(=O)O`, the Potency entry was “inactive”.

In the case of `c1ccc(Nc2cccc3ccccc23)cc1`, the Potency result was “inactive”.

As for `O=CN(CCO)CCO`, the Potency entry is “inactive”.

`CCN(CCO)c1cccc(C)c1`: the Potency entry was “inactive”.

Regarding `NCc1cccc(CN)c1`, the Potency result is “inactive”.

Regarding `COC(=O)Nc1nc2ccc(S(=O)c3ccccc3)cc2[nH]1` (stereo not given), the Potency result is “inactive”.

Turning to `O=C(O)c1cc(-c2ccccc2)nc2ccccc12`, the Potency entry was “inactive”.

Turning to `CC1CC(C)C(=O)C1=O` (stereo not given), the Potency entry was “inactive”.

As to `CCCC(C)C(=O)OCC` (stereo not given), the Potency entry is “inactive”.

Turning to `CNC[C@H](O)[C@@H](O)[C@H](O)[C@H](O)CO`, the Potency result was “inactive”.

Regarding `CC1(C)OC(=O)NC1=O`, the Potency entry is “inactive”.

Turning to `CC(C)CCCCCCc1ccc(OCCOCCO)cc1`, the Potency result is “inactive”.

For the compound `[Cl][Dy]([Cl])[Cl]`, the Potency result is “inactive”.

With `CC(C)(C)NC(N)=O`, the Potency entry was “inactive”.

Turning to `CCn1cc(C(=O)O)c(=O)c2cc(F)c(N3CCNC(C)C3)c(F)c21` (stereo not given), the Potency entry is “inactive”.

Regarding `NS(=O)(=O)c1ccc(NC(=O)CCC(=O)O)cc1`, the Potency entry is “inactive”.

`Cc1c(N(C)C)c(=O)n(-c2ccccc2)n1C`: the Potency entry is “inactive”.

For the compound `COc1cc([N+](=O)[O-])ccc1N`, the Potency entry is “inactive”.

On to `O=C(NO)C1(NS(=O)(=O)c2ccc(Oc3ccc(F)cc3)cc2)CCOCC1`, for which the Potency result was “inactive”.

For `NC(=O)N1c2ccccc2C=Cc2ccccc21`, the Potency entry is “inactive”.

Regarding `CC1(C)C(O)C(C)(C)C1O` (stereo not given), the Potency entry was “inactive”.

`OCCN1CCN(CCO)CC1`: the Potency entry is “inactive”.

With `CNCCCC12CCC(c3ccccc31)c1ccccc12`, the Potency result was “inactive”.

For `ClCCl`, the Potency result was “inactive”.

In the case of `C=COCC(C)C`, the Potency entry was “inactive”.

With `N/C(=N\N=C\c1ccc(Cl)cc1)N/N=C/c1ccc(Cl)cc1`, the Potency entry was “inactive”.
